The values below come from PubChem BioAssay (NCATS).

Inconclusive results are not listed. A call without a number means that no potency is given here. Values without a mark were called inactive. Active and inactive are the calls of the source. Calls follow the shape of the dose curve; as a rule, active = well fitted inhibition curve with a large enough effect; inconclusive = small, poorly fitted or top-dose-only effect; inactive = no such curve, though single readings can be large or run the other way.
Potency is read from the fitted curve at half-maximal effect.

This assay can be described thus: Primary fluorescence-based thiol-reactive (MSTI) qHTS assay for identification of artifact compounds. (AID 1845221). Also: nearly all actives have a fitted effect of over 65% in size.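 As to activity change, negative = thiol reactive: thiol-reactive compounds lower the probe fluorescence signal.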 The note with it: MSTI thiol-reactivity probe, 1 h; series mostly up to 53.8 µM. Put shortly:
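Reactivity toward the thiol probe MSTI (4 uM) is scored by fluorescence at Ex/Em 525/598 nm after 1 h at room temperature. Acetyl-MSTI and MSTI define the activity scale.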
In the case of `CCn1c(-c2nonc2N)nc2cncc(CNC3CCNCC3)c21`, the Potency entry was “inactive”.
Still for that read-out and setting: to `CN1c2ccccc2C(=O)N2CCc3c([nH]c4ccccc34)C21` (stereo not drawn) belongs “inactive”; to `Cc1cc(C(C)Nc2ccccc2)c2nc(N3CCOCC3)cc(=O)n2c1` (stereo not drawn), “inactive”; to `O=c1[nH]nc(OCCCc2ccc(Cl)cc2)c(NCc2cccnc2)c1Br`, “inactive”.
On to `COc1ccc(-c2nc3ccc(C4=NNC(=O)CC4C)cc3[nH]2)cc1` (stereo not drawn), for which the Potency result was “inactive”.
Regarding `CCNC(=O)c1noc(-c2cc(C(C)C)c(O)cc2O)c1-c1ccc(CN2CCOCC2)cc1`, the Potency result was “inactive”.
Same read-out and setting: to `CNC1CCC(N(Cc2cccc(-c3ccncc3)c2)C(=O)c2sc3ccccc3c2Cl)CC1` (stereo not drawn) belongs “inactive”; to `CCN1CCC(n2cc(CNc3cc(Cl)c4ncc(C#N)c(Nc5ccc(F)c(Cl)c5)c4c3)nn2)CC1`, “inactive”; to `O=C(CCCN1CCN(c2ccc(F)cc2)CC1)NC1c2ccccc2CSc2ccccc21` (stereo not drawn), “inactive”.
`CNC(=O)c1c(-c2ccc(F)cc2)oc2cc(N(CCO)S(C)(=O)=O)c(C3CC3)cc12`: the Potency result was “inactive”.
Turning to `COc1cc2nccc(Oc3ccc(NC(=O)Nc4cc(C)on4)c(Cl)c3)c2cc1OC`, the Potency entry is “inactive”.
Turning to `COc1ccc(-c2ccc3ncc4c(c3c2)n(-c2ccc(N3CCNCC3)c(C(F)(F)F)c2)c(=O)n4C)cn1`, the Potency result is “inactive”.
Still for that read-out and setting: the entry for `Cc1nc2c([nH]1)CCN(C(=O)c1ccc(NC(=O)c3ccccc3-c3ccccc3)cc1)c1ccccc1-2` is “inactive”; for `C[C@@H](NC(=O)c1ncnc(N)c1Cl)c1ncc(C(=O)Nc2cc(C(F)(F)F)c(Cl)cn2)s1` it is “inactive”.
Same read-out and setting: the entry for `Cc1cc2c(cc1C1(c3ccc(C(=O)O)cn3)CC1)C(C)(C)CCC2(C)C` is “inactive”; for `NS(=O)(=O)c1ccc(Nc2nc(OCC3CCCCC3)c3[nH]cnc3n2)cc1` it is “inactive”; for `CC(C)(C)c1nc(-c2cccc(NS(=O)(=O)c3c(F)cccc3F)c2F)c(-c2ccnc(N)n2)s1` it is “inactive”.
As to `COc1nccc(-c2c(-c3ccc(F)cc3)ncn2C2CCNCC2)n1`, the Potency result was “inactive”.
With `Cc1ccccc1-n1c(Cn2nc(-c3cccc(O)c3)c3c(N)ncnc32)nc2cccc(C)c2c1=O`, the Potency result is “inactive”.
Still for that read-out and setting: to `Fc1ccc(CNc2ncnc3ccc(F)cc23)cc1` belongs “inactive”.
The same measure, in the same setting: the entry for `Cc1cc(-c2ncc(CC(=O)Nc3ccc(-c4cnccn4)cn3)cc2C)ccn1` is “inactive”.
On to `CCC(=O)N1CCN(c2ccc(-n3c(=O)ccc4cnc5ccc(-c6cnc7ccccc7c6)cc5c43)cc2C(F)(F)F)CC1`, for which the activity change, negative = thiol reactive was -11% [at 11.5 µM].
On to `O=S(=O)(O)c1ccc2cc(N=Nc3cc(S(=O)(=O)O)c4cccnc4c3O)ccc2c1`, for which the Potency was 150 nM (active).
Still for that read-out and setting: to `O=C1C(c2c(O)[nH]c3ccccc23)=Nc2ccccc21` belongs 184 nM (active); to `Cc1cnc(Nc2cccc(CN3CCOCC3)c2)nc1Nc1cccc(S(=O)(=O)NC(C)(C)C)c1`, “inactive”; to `CC1=C[C@@H]2[C@@H]([C@@H](O)C[C@@]3(C)[C@H]2C[C@@H](C)[C@]3(O)C(=O)CO)[C@@]2(C)Cc3cnn(-c4ccccc4)c3C=C12`, “inactive”.
Take `O=C(Nc1ccc(OC(F)(F)F)cc1)c1sccc1NCc1ccnc2ccccc12`: the Potency result was “inactive”.
As for `NS(=O)(=O)c1cc(Cl)c(Cl)c(S(N)(=O)=O)c1`, the Potency entry was “inactive”.
